Among the data in PubChem BioAssay (NCI) are growth values, retold here.

About 83,000 compounds went through this panel and 20% of them were active in at least one assay; those are over-represented in the sample as a whole.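 Treatment: one concentration, 48 hours, 96-well format. Scoring: percent growth, with anything below 10 considered active.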 Active and inactive are the calls of the source.

The assay relates to CAKI-1 renal. Kind of assay: NCI-60 one-dose screen, 48 h (100 = growth as untreated, 0 = no growth, -100 = all killed). Conditions: 10 µM unless noted. The procedure: Growth inhibition of the CAKI-1 human tumor cell line is measured as a screen for anti-cancer activity. Cells are grown in 96 well plates and exposed to the test compound for 48 hours. Compounds are tested at a single concentration, which is 10^-5 M for most compounds. The reported endpoint is percent growth (GI% or GIPRCNT), where numbers from 0 - 100% represent growth inhibition, and numbers from -100% - 0 represent cell death. For example, a value of 40 represents 60% growth inhibition. A value of 0 means no net growth occurred over the course of the experiment. A value of -40 indicates 40% of cells at the beginning of the experiment died by the end of the experiment. A value of -100 means all cells are dead at the end of the experiment.
NCI-60 Human Tumor Cell Lines Screen was performed using the standard one-dose NCI protocol, which is described in more detail at https://dtp.cancer.gov/discovery_development/nci-60/default.htm.
Compounds with GIPRCNT values below 10 were considered active. Activity score was based on GIPRCNT using the following formula: […]
Score is 0 for GIPRCNT values of 100 or above, 50 for GIPRCNT values of 0, and 100 for GIPRCNT values of -100.
In the case of `COc1ccc(/C=C/c2nc(Nc3cccc(NC(C)=O)c3)c3ccccc3n2)cc1`, the growth was 67.4% (inactive). Next, `COc1cccc2c1c1nc3cc(C)c(C)cc3nc1n2CCN(C)C`: 9.75% (active). Next, `Cc1ccc(-n2c3c(c(-c4ccccc4)c2-c2ccccc2)C2=NCCN2C=N3)cc1`: 72.9% (inactive); `COc1cc(/C=C2\COc3ccc(-c4ccccc4)cc3C2=O)cc(OC)c1`: 71.6% (inactive); `O=C(CSc1nc2sc3c(c2c(=O)n1-c1ccc(Cl)cc1)CCCC3)Nc1nc(-c2cccc(Br)c2)cs1`: 49% (inactive).

Consider `O=C(Cc1ccccc1)NNc1nc(Cl)nc(N2CCN(C(c3ccccc3)c3ccccc3)CC2)n1`, for which the growth was 84.4% (inactive). The figure for `c1ccc2cc(Cn3c(-c4cccc5ccccc45)[n+](Cc4ccc5ccccc5c4)c4c5ccccc5c5ccccc5c43)ccc2c1` is -96.7% (active); for `CN[C@@H](C)C(=O)N[C@H]1CCS[C@H]2CC(C)(C)[C@@H](C(=O)N[C@H]3c4ccccc4C[C@H]3OCC#CC#CCO[C@@H]3Cc4ccccc4[C@@H]3NC(=O)[C@H]3N4C(=O)[C@@H](NC(=O)[C@H](C)NC)CCS[C@H]4CC3(C)C)N2C1=O` it is 99.9% (inactive); for `COc1cc2oc(-c3cccc(C(=O)Nc4ccccc4)c3)cc(=O)c2c(O)c1OC` it is 48.9% (inactive).

As for `C[C@H]1[C@H](C)CC[C@]2(C(=O)NCC#CCN3CCN(C)CC3)CC[C@]3(C)C(=CC[C@@H]4[C@@]5(C)Cc6c([nH]c7ccccc67)C(C)(C)[C@@H]5CC[C@]43C)[C@H]12`, the growth is 91.9% (inactive). Next, `COc1cc2c(-c3cc4c(cc3CNCCc3ccc5c(c3)OCO5)OCO4)cccc2c(OC)c1O`: 54.9% (inactive); `COc1ccc(/C=C2\Oc3cc(OCCCN4CCCCC4)ccc3C2=O)cc1OC`: 92.8% (inactive); `CN(C)CCC(=O)c1ccc([N+](=O)[O-])cc1`: 96.3% (inactive).

As for `Cc1ccc(C(=O)/C(=C/c2ccc([N+](=O)[O-])cc2)SCc2ccc(Cl)cc2)cc1`, the growth is 74.8% (inactive). The figure for `O=C(CCN1CCCC1)Nc1ccc2c(Nc3ccc(Br)cc3)c3ccccc3nc2c1` is 15.3% (inactive); for `O=C(Nc1ccc(-c2ccc3c(c2)NC(=O)/C3=C\c2ccc[nH]2)cc1)NC1CC1` it is 99.9% (inactive). Next, `COc1ccc(/C=N/NC(=O)c2cnn3c2NC(c2ccccc2)C3)cc1OC` (stereo not given): 56.1% (inactive); `COc1cc2nc(-c3ccc(Cl)cc3)cc(OCCCN3CCCCC3)c2cc1OC`: 0.0525% (active); `COc1cc(NCCCCCNC(C)(C)C)c2ncccc2c1`: 78.7% (inactive). Next, `NNC(=O)c1ccc(-n2nc(-c3ccccc3)c3ccccc32)cc1`: 76.5% (inactive). For the compound `Cn1cc(CC2CC(=O)N(c3ccccc3)C2=O)sc1=NC(=O)c1ccccc1` (stereo not given), the growth is 94.7% (inactive).

On to `Cc1ccc(S(=O)(=O)Nn2c3c(cc(-c4nc5ccccc5s4)c2=O)CCCCCC3)cc1`, for which the growth was 86.6% (inactive).

Take `Cc1cc(Cl)nc(N(CCNc2ccnc3cc(Cl)ccc23)Cc2ccccn2)n1`: the growth was 56.1% (inactive).

As to `C/C(=N\Nc1cc(C)nc2ccc(Br)cc12)c1ccc([N+](=O)[O-])cc1`, the growth is 84.6% (inactive).

Turning to `CCN1Cc2nc3sc(C)c(C)c3c(=O)n2C=C1C`, the growth was 61.6% (inactive). Consider `CCCCCN1C=C/C(=C\C(=O)N(C)c2ccc(Oc3ccccc3)cc2)c2ccccc21`, for which the growth was 93.1% (inactive). Next, `CN1CCN(C(=O)[C@]23CCC(C)(C)C[C@H]2C2=CC[C@@H]4[C@@]5(C)C/C(=C/c6cccnc6)C(=O)C(C)(C)[C@@H]5CC[C@@]4(C)[C@]2(C)CC3)CC1`: 66.6% (inactive).

For `C=C1C(=O)O[C@H]2[C@H]1CC/C(COC(=O)NCC(C)c1ccc(CC(C)C)cc1)=C\CC[C@@]1(C)O[C@@H]21` (stereo not given in full), the growth was -23.9% (active). Next, `O=C1C=CC(=O)N1c1cccc(Cl)c1`: 79.4% (inactive); `COc1ccc(C(=O)c2nc3ccccc3n2CC(=O)c2ccc(Cl)cc2)cc1`: 23.7% (inactive).

Consider `Oc1c(Cl)cc(Cl)c(Cl)c1CNCCNCc1c(O)c(Cl)cc(Cl)c1Cl`, for which the growth was 9.72% (active). Turning to `Cn1cc(-c2nc(-c3c[nH]c4c(Cl)nccc34)cs2)c2cc(F)ccc21`, the growth was 99.2% (inactive). The figure for `Cn1cc(-c2csc(-c3c[nH]c4ccccc34)n2)c2ccnc(Cl)c21` is 66.1% (inactive). Next, `CCN(c1ccccc1)S(=O)(=O)c1cc([N+](=O)[O-])ccc1Cl`: 48.1% (inactive); `Cc1cc2nc3c4cc([N+](=O)[O-])ccc4n(CCN(C)C)c3nc2cc1C`: -15.7% (active); `Cn1ccnc1C(=O)/C=C/c1ccc(CC(=O)Nc2ccc(Cl)cc2)cc1`: 34.7% (inactive). Next, `CSc1nc2sc3cccc(Cl)c3n2c(=N)c1C#N`: 86.8% (inactive); `c1ccc(Cn2cnc3ccc(-c4nc(-c5ccc6c(c5)ncn6C5CCCCC5)cn5ccnc45)cc32)cc1`: 43.3% (inactive). Take `NS(=O)(=O)c1ccc(CCn2c(SCC(=O)c3ccc(Cl)cc3)nc3ccccc3c2=O)cc1`: the growth was 89.7% (inactive). The figure for `COC(=O)N[C@H]1CCc2c(Cl)c(OC)c(OC)c(OC)c2-c2ccc(SC)c(=O)cc21` is 15.1% (inactive).
